{
  "source": "PubChem BioAssay AID624246",
  "about": "(National Center for Advancing Translational Sciences (NCATS), 2012)",
  "note": "Out of some 370,000 compounds screened, about 100 (0.027%) were called active. The call rests on the fitted dose curve; in most records, active means well fitted inhibition curve with a large enough effect in the polarisation, with a control signal flat; inconclusive means small, poorly fitted or top-dose-only effect, or effect the other way, or a change in a side signal; inactive means no such curve, though single readings can be large or run the other way; the % refers to the polarisation. The full list was thinned out, with actives kept by preference.",
  "data": [
    {"target": "Transcriptional regulator ERG (Homo sapiens) (UniProt P11308)", "sequence (P11308 whole entry, looked up, the tested form may be a part)": "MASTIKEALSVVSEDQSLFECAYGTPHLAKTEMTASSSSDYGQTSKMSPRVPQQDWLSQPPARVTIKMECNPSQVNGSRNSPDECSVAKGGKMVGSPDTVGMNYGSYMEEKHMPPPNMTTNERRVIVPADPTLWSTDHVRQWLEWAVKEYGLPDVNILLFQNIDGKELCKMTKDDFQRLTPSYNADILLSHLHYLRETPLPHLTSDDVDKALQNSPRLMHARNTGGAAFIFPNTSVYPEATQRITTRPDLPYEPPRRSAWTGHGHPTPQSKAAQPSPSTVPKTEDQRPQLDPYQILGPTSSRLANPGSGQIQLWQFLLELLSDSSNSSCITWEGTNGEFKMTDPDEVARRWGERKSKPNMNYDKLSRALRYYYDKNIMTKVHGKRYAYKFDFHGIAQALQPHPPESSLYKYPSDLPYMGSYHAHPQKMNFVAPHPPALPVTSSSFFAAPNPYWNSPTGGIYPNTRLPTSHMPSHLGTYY", "experiment": "qHTS for Small Molecule Inhibitors of the ERG Ets/DNA interaction; further: % of control where 0% means no effect", "settings": "fluorescence polarization, His-ERG Ets domain / labelled DNA; series mostly up to 76.9 µM; FP activity, negative = inhibition: at the top concentration", "from_the_text": "The Ets family of proteins is a family of ~30 conserved transcription factors defined by the presence of an ~85 amino acid domain referred to as the Ets domain, which mediates sequence-specific DNA binding to a core DNA element GGAA/T.The Ets family member ERG has been linked to several neoplasms. […] More extensive studies of the effects of over-expression of ERG in prostate cells have recently been carried out and have shown that over-expression of ERG results in increased invasion. […] We will carry out a high throughout screen to identify inhibitors of the interaction between ERG and DNA using a fluorescence polarization (FP) assay with a His-tagged ERG Ets domain and fluorescently-labeled DNA probes to develop small molecule inhibitors of this interaction as probes to test this hypothesis and lay the groundwork for the development of targeted therapies against ERG. NIH Molecular Libraries Probe Production Network [MLPCN] NIH Chemical Genomics Center [NCGC] Grant: NS066464 PI Name: John Bushweller, University of Virgina\n1.5 ul of protein solution (1 uM ERG domain in 300mM KCl, 50mM Tris-HCl, 1mM EDTA, 1mM DTT, pH 7.5); 20 nl Control plate and compound library plate; 1.5 ul mixture of 5 nM Fluorescein-DNA and 100nM Texas-615-DNA solution in same buffer as above solution; measure fluorescence polarization sequentially for fluorescein (Excitation = 480 nm, Emission = 535s, 535p nm) and Texas red (Excitation = 555 nm, Emission = 632s, 632p nm).", "values": [
      {"smiles": "Cc1ccc(-c2nnc(Nc3ccc(OCC(N)=O)cc3)c3ccccc23)cc1S(=O)(=O)NCC1CCCO1", "note": "(stereo unspecified)", "FP activity, negative = inhibition": "7.84% (inactive)"},
      {"smiles": "COc1cccc2cc(/C(C)=N/NC(=O)c3ccco3)oc12", "FP activity, negative = inhibition": "-10.8% (inactive)"},
      {"smiles": "Cc1ccc(C)c(Nc2nnc(-c3ccc(C)c(S(=O)(=O)N4CCCCC4)c3)c3ccccc23)c1", "FP activity, negative = inhibition": "0.916% (inactive)"},
      {"smiles": "CC(C)Cn1c(=O)c2ccccc2n2c(CCC(=O)N3CCN(c4cccc(Cl)c4)CC3)nnc12", "FP activity, negative = inhibition": "1.77% (inactive)"},
      {"smiles": "CCOc1cccc(C(=O)Nc2nnc(S(=O)(=O)N(C)c3ccc(C)cc3)s2)c1", "FP activity, negative = inhibition": "0.655% (inactive)"},
      {"smiles": "Cc1cc(C)cc(NC(=O)CSc2oc(-c3ccccc3)nc2S(=O)(=O)c2ccc(Cl)cc2)c1", "FP activity, negative = inhibition": "0.322% (inactive)"},
      {"smiles": "O=C(CC1N=C2c3ccccc3N=C(SCc3ccc(F)cc3)N2C1=O)NCc1cccs1", "note": "(stereo unspecified)", "FP activity, negative = inhibition": "10.7% (inactive)"},
      {"smiles": "CCc1ccc(NS(=O)(=O)c2ccc3[nH]cc(C(=O)NCCc4cccc(C)c4)c(=O)c3c2)cc1", "FP activity, negative = inhibition": "-8.63% (inactive)"},
      {"smiles": "CCc1cccc(C)c1NS(=O)(=O)c1ccc(-c2cc(C)no2)s1", "FP activity, negative = inhibition": "-4.44% (inactive)"},
      {"smiles": "COc1cc(NC(=O)Cn2c(=O)n(Cc3ccco3)c(=O)c3oc4ccccc4c32)cc(OC)c1", "FP activity, negative = inhibition": "7.39% (inactive)"},
      {"smiles": "O=C(NCc1ccccc1)c1ccc2c(c1)nc1n2CCCCC1", "FP activity, negative = inhibition": "-0.294% (inactive)"},
      {"smiles": "C/C(CC(=O)NC(C)(C)C)=N\\NC(=O)c1ccco1", "FP activity, negative = inhibition": "3.01% (inactive)"},
      {"smiles": "CCOC(=O)c1ccc(NC(=O)C2CC(=O)N(c3ccc(C(C)C)cc3)C2)cc1", "note": "(stereo unspecified)", "FP activity, negative = inhibition": "-0.232% (inactive)"},
      {"smiles": "CCOC(=O)c1[nH]c(C)c(CCC(=O)NCc2ccccc2C)c1C", "FP activity, negative = inhibition": "-3.1% (inactive)"},
      {"smiles": "Cc1cc(C(=O)Nc2cccc(C(F)(F)F)c2)c2c(C)nn(-c3cccc(F)c3)c2n1", "FP activity, negative = inhibition": "16.8% (inactive)"},
      {"smiles": "Cc1nnc(SCc2cc(=O)c3cc(F)ccc3[nH]2)n1C", "FP activity, negative = inhibition": "-0.734% (inactive)"},
      {"smiles": "COc1cccc(-c2nnc(SCC(=O)N3CCC(C)CC3)o2)c1", "FP activity, negative = inhibition": "1.34% (inactive)"},
      {"smiles": "Cc1ccc(NC(=O)CSc2nc3c(c(=O)[nH]2)CN(Cc2ccc4c(c2)OCO4)CC3)cc1C", "FP activity, negative = inhibition": "-1.58% (inactive)"},
      {"smiles": "CCOc1ccc(NC(=O)c2c(NCc3cccc(OC)c3OC)sc3c2CCC3)cc1", "FP activity, negative = inhibition": "-10.3% (inactive)"},
      {"smiles": "COc1ccc(NC(=O)CSc2nccn2C2CCCC2)cc1OC", "FP activity, negative = inhibition": "-5.84% (inactive)"},
      {"smiles": "CCCN1C(=O)C(O)(CC(=O)c2ccc(CC)cc2)c2cc(Br)ccc21", "note": "(stereo unspecified)", "FP activity, negative = inhibition": "6.2% (inactive)"},
      {"smiles": "CC(C)(C)c1ccc(C(=O)Nc2ccc3c(c2)CCCN3C(=O)c2cccs2)cc1", "FP activity, negative = inhibition": "-9.6% (inactive)"},
      {"smiles": "Fc1cccc(-n2ncc3c2ncn2nc(-c4ccccc4Cl)nc32)c1", "FP activity, negative = inhibition": "-9.93% (inactive)"},
      {"smiles": "CCc1ccc(NC(=O)c2nn(-c3ccc(C)cc3)c(=O)n(C)c2=O)cc1", "FP activity, negative = inhibition": "-0.735% (inactive)"},
      {"smiles": "COc1ccc(Cn2ccc3nc(C)c(C(=O)Nc4ccc(C)c(F)c4)cc3c2=O)cc1", "FP activity, negative = inhibition": "-3.4% (inactive)"},
      {"smiles": "O=C(CCc1ccccc1)NCc1ccc2c(c1)CCN2C(=O)c1ccccc1", "FP activity, negative = inhibition": "-1.84% (inactive)"},
      {"smiles": "COc1ccc(-c2cn3nc(N4CCC(C(=O)Nc5cccc(C)c5C)CC4)sc3n2)cc1", "FP activity, negative = inhibition": "-1.85% (inactive)"},
      {"smiles": "COc1ccc(OC)c(NC(=O)CSC2=Nc3ccccc3C3=NC(CC(=O)NCc4ccc(F)cc4)C(=O)N23)c1", "note": "(stereo unspecified)", "FP activity, negative = inhibition": "5.04% (inactive)"},
      {"smiles": "O=C(NCc1ccc2c(c1)CCN2C(=O)c1ccccc1)Nc1cc(F)ccc1F", "FP activity, negative = inhibition": "-0.322% (inactive)"},
      {"smiles": "Cc1ccccc1-c1nc(CS(=O)(=O)CC(=O)Nc2cc(Cl)cc(Cl)c2)c(C)o1", "FP activity, negative = inhibition": "1.85% (inactive)"},
      {"smiles": "Cc1ccccc1OCCSc1nc2ccc(NC(=O)c3ccco3)cc2s1", "FP activity, negative = inhibition": "-2.16% (inactive)"},
      {"smiles": "O=C(NCc1ccccc1Cl)C1=Cc2cc(Br)ccc2OC1", "FP activity, negative = inhibition": "3.13% (inactive)"},
      {"smiles": "Cc1ccc(-c2cn3c(n2)sc2cc(C(=O)NCc4cccs4)ccc23)c(C)c1", "FP activity, negative = inhibition": "1.59% (inactive)"},
      {"smiles": "CC1Cc2cc(S(=O)(=O)CCC(=O)Nc3ccc(F)c(Cl)c3)ccc2N1C(=O)C1CC1", "note": "(stereo unspecified)", "FP activity, negative = inhibition": "0.16% (inactive)"},
      {"smiles": "COc1ccccc1NC(=O)C1=C(C)Nc2nc(SCC(=O)c3ccc(C)cc3)nn2C1c1ccccc1C", "note": "(stereo unspecified)", "FP activity, negative = inhibition": "-8.08% (inactive)"},
      {"smiles": "COc1ccc(N2CCN(c3nc(-c4ccccc4F)nc4ccccc34)CC2)cc1", "FP activity, negative = inhibition": "-3% (inactive)"},
      {"smiles": "COc1ccccc1NC(=O)CN1C(=O)c2ccccc2Sc2ccc(C(=O)N3CCCC3)cc21", "FP activity, negative = inhibition": "-2.51% (inactive)"},
      {"smiles": "CCc1cc2c(cc(C(=O)OC)n2Cc2nc(-c3ccc(C)cc3)oc2C)s1", "FP activity, negative = inhibition": "2.28% (inactive)"},
      {"smiles": "Cc1ccc(C)c(CNC(=O)c2cc3ccccn3n2)c1", "FP activity, negative = inhibition": "-10.3% (inactive)"},
      {"smiles": "Cc1nn(-c2ccc(N3CCCCC3)nn2)c(C)c1CCC(=O)NCc1ccccc1F", "FP activity, negative = inhibition": "-5.53% (inactive)"},
      {"smiles": "CCOc1ccccc1NC(=O)CN1CCCN(Cc2cccc(Cl)c2)S1(=O)=O", "FP activity, negative = inhibition": "4.01% (inactive)"},
      {"smiles": "Cc1ccc(CNC(=O)CSc2c3c(nc4cc(Cl)ccc24)CCCC3)cc1", "FP activity, negative = inhibition": "-0.34% (inactive)"},
      {"smiles": "CCN(CC)CCNC(=O)CN1N=C(c2ccc(OC)cc2)CCC1=O", "FP activity, negative = inhibition": "-3.32% (inactive)"},
      {"smiles": "CCOc1ccc(CNC(=O)c2cccc(Nc3nc4ccccc4n4nnnc34)c2)cc1OC", "FP activity, negative = inhibition": "-1.27% (inactive)"},
      {"smiles": "CC(C)CCNC(=O)CSc1nc2ccccc2nc1Cc1ccc(Cl)cc1", "FP activity, negative = inhibition": "-16.9% (inactive)"},
      {"smiles": "Cc1nc(SCC(=O)Nc2ccc(C(=O)O)cc2)n[nH]1", "FP activity, negative = inhibition": "3.12% (inactive)"},
      {"smiles": "Cc1ccc(S(=O)(=O)NCc2nc3nc(C)cc(C)n3n2)cc1", "FP activity, negative = inhibition": "-0.121% (inactive)"},
      {"smiles": "Cc1cc(C)c(NC(=O)CN2C(=O)c3cccnc3Oc3ccc(Cl)cc32)c(C)c1", "FP activity, negative = inhibition": "2.19% (inactive)"},
      {"smiles": "O=C(NC1CC(=O)N(c2ccc(F)cc2)C1)c1cccs1", "note": "(stereo unspecified)", "FP activity, negative = inhibition": "-14.7% (inactive)"},
      {"smiles": "Cc1cc(C)cc(OCC(=O)Nc2nc(-c3ccc(F)cc3)ns2)c1", "FP activity, negative = inhibition": "-4.35% (inactive)"},
      {"smiles": "Cc1cccc(C(=O)Nc2ccc(-c3nc4ncccc4o3)cc2C)c1", "FP activity, negative = inhibition": "-3.97% (inactive)"},
      {"smiles": "CC(=O)c1c(C)n(S(=O)(=O)c2ccc(Cl)cc2)c2ccc(NS(=O)(=O)c3ccc(Cl)cc3)cc12", "FP activity, negative = inhibition": "-4.05% (inactive)"},
      {"smiles": "COc1cccc(-c2nc(CS(=O)(=O)CC(=O)N3CCN(c4cc(C)ccc4C)CC3)c(C)o2)c1", "FP activity, negative = inhibition": "12.5% (inactive)"},
      {"smiles": "O=C1Cc2cc(S(=O)(=O)Nc3ccc(OC(F)(F)F)cc3)cc3c2N1CCC3", "FP activity, negative = inhibition": "10% (inactive)"},
      {"smiles": "O=C(CSc1n[nH]c(-c2ccccc2)n1)N1CCCCC1", "FP activity, negative = inhibition": "8.6% (inactive)"},
      {"smiles": "Cc1nn(CC(=O)O)c(=O)c2cc3cc(F)ccc3n12", "FP activity, negative = inhibition": "-2.51% (inactive)"},
      {"smiles": "O=C(NCCCO)C(=O)Nc1c2c(nn1-c1ccccc1)CSC2", "FP activity, negative = inhibition": "6.72% (inactive)"},
      {"smiles": "COc1ccc(OC)c(CNC(=O)CN2C(=O)CCn3nc(-c4cn(C)c5ccccc45)cc32)c1", "FP activity, negative = inhibition": "-3.27% (inactive)"},
      {"smiles": "Cc1cc(C)cc(OCC(=O)Nc2cc(NC(=O)COc3cc(C)cc(C)c3)cc(C(=O)O)c2)c1", "FP activity, negative = inhibition": "1.28% (inactive)"},
      {"smiles": "Cc1ccc2oc(=O)c3cnn(CC(=O)NCc4ccccc4Cl)c3c2c1", "FP activity, negative = inhibition": "-1.05% (inactive)"},
      {"smiles": "CC1=C(C(=O)N2CCN(c3cccc(C(F)(F)F)c3)CC2)C2(CCCCC2)OC1=O", "FP activity, negative = inhibition": "8.81% (inactive)"}
    ]}
  ]
}
